Measured values from PubChem BioAssay AID504727 (Broad Institute, 2011).
Active and inactive are the calls of the source.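 How the source made its calls: active means fitted half-maximal concentration AC50 at or below ten times the highest valid tested dose, with signal falling as DNA is displaced (actives reach about 34 µM in these data); inconclusive means flat fit at moderate signal loss, or poor fit quality; inactive means the rest, including signal rising instead of falling.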

Experiment: DNA intercalators displacing acridine orange, dose response, artefact control for KSHV LANA DNA-binding inhibitor project, biochemical, fluorescence polarization, cherry-picked samples, set 2 (AID 504727)
Conditions: AC50: Acridine orange-DNA displacement; series mostly up to 35 µM

AC50, active:
O=C(c1ccccc1)c1ccc(O)cc1O 7.3 µM
O=C1c2cccc3c(O)ccc(c23)C(=O)N1Cc1ccco1 1.19 µM
CCN(CC)c1ccc2cc(S(=O)(=O)c3ccc(Cl)cc3)c(=O)oc2c1 6.87 µM
CCNc1ccc2noc3c2c1C(=O)c1ccccc1-3 0.935 µM
Nc1ccc(-c2c3ccc(=O)cc-3oc3cc(O)ccc23)cc1C(=O)O 1.07 µM
CC(=O)Oc1ccc2c(c1)Oc1cc(OC(C)=O)ccc1C21OC(=O)c2ccccc21 8.39 µM
Cc1n[nH]c(C)c1N1C(=O)c2cccc3c(N4CCCCCC4)ccc(c23)C1=O 33.6 µM
Cc1cc[n+](-c2[nH]c(=O)sc2/C=N/N=C(\[O-])c2ccccc2)cc1C 12.9 µM

AC50, inactive:
CN1CCc2c(sc(NC(=O)c3ccc4ccccc4c3)c2C(N)=O)C1
C=CCn1c(C)cc(-c2csc(NC(=O)CCc3nc4ccccc4c(=O)[nH]3)n2)c1C
CC(C)C(C(=O)O)N1C(=O)/C(=C/C=C/c2ccco2)SC1=S (stereo not drawn)
O=C1c2ccccc2C(=O)C1c1ccccn1
COc1ccc(NC(=O)COC(=O)c2c(-c3ccccc3)noc2C)cc1
O=C(CCCN1C(=O)/C(=C\c2ccco2)SC1=S)Nc1ccc(O)cc1C(=O)O
CCOC(=O)c1c(C)n(C)c2ccc(OCCN(C)C)cc12
O=C(/C=C/c1ccco1)Nc1ccccc1C(=O)Nc1cccc(C(=O)O)c1
COc1ccc(NS(=O)(=O)c2ccc(C)c(C(=O)N(C)Cc3ccc(OC)cc3OC)c2)cc1
CC(C)=C[C@@H]1C[C@H](C)[C@H]2CC[C@H](C)c3c(O[C@@H]4O[C@@H](C)[C@@H](O)[C@@H](O)[C@@H]4O)c(O)c(C)c1c32
Nc1c(-c2ccccn2)cnn1-c1nc(-c2ccc(F)cc2)cs1
O=S(=O)(O)c1cc(Cl)cc(N=Nc2ccc(O)cc2O)c1O
CC(C(=O)O)N1C(=O)/C(=C/C=C/c2ccco2)SC1=S (stereo not drawn)
Cc1c(N)cc(S(=O)(=O)O)cc1NC(=O)c1cccc([N+](=O)[O-])c1
Cc1ccc(NC(=O)CN2C(=O)N/C(=C/c3cc(C)n(-c4ccc(C(=O)O)cc4)c3C)C2=O)cc1
CCOc1ccccc1N1CCN(C(=O)c2ccc3nc(N)sc3c2)CC1
CC(=O)N(C(C)=O)N1C(=O)c2cccc3c(N4CCOCC4)ccc(c23)C1=O
Fc1ccc(-c2cc(C(F)(F)F)nc(-n3cc(Cl)cn3)n2)cc1
Cc1cc(C)n(CC(=O)NNC(=O)CC(C)c2ccccc2)n1 (stereo not drawn)
Cc1cccc(NC(=O)CN2C(=O)NC(C)(c3ccc4ccccc4c3)C2=O)n1 (stereo not drawn)
Cc1nn(Cc2c(F)c(F)c(F)c(F)c2F)c(C)c1NC(=O)c1ccnn1C
CCOCCCn1c(SCC(=O)NC(C)(C)C)nc2ccccc2c1=O
CCc1sc(C(=O)NNC(=O)CNC(=O)c2ccccc2F)cc1C
CC(OC(=O)CCN1C(=O)C2CC=CCC2C1=O)C(=O)Nc1ccc(F)cc1 (stereo not drawn)
CCC(Sc1ncccc1C(=O)O)C(=O)N1CCCC1 (stereo not drawn)
COc1ccc(N=C2SC(CC(=O)Nc3ccccc3)C(=O)N2Cc2ccco2)cc1 (stereo not drawn)
CC(C)(CS(=O)(=O)[O-])NC(=O)CC[N+](C)(C)CCO
CCCCn1nc(CC(=O)O)c2ccccc2c1=O
CC(C)[C@H](NC(=O)c1ccccc1F)C(=O)NC1CCCCCCC1
O=c1cc(-c2ccc(O)c(O)c2)oc2cc(O[C@@H]3O[C@H](CO)[C@@H](O)[C@H](O)[C@H]3O)cc(O)c12
